Laboratory results reported in the supplement of paper PMC10849652.
Of roughly 8,800 targets only a part is listed; those with a hit were picked by preference. About 0.5% of all pairs of compound and target were hits. Values without a mark were called inactive.

Key:
Assay in all cases: log2 fold change, soluble protein after heating vs DMSO (PISA); higher = thermal stabilisation; K562 lysate, 10 uM; active = over 0.2 and 3.5 SD of the protein, either way, in both replicates (recomputed)
[1] = compound: CS(=O)(=O)CCNCc1ccc(-c2ccc3ncnc(Nc4ccc(OCc5cccc(F)c5)c(Cl)c4)c3c2)o1 [lapatinib]
Outline: (§1)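 A 30 min treatment with 10 μM compound was applied to crude K562 extract at 1 mg/mL protein in PBS pH 7.4 with 1 mM MgCl2. Heating for 3 min spanned 48°C-58°C, after which aliquots were pooled, adjusted to 0.5% NP-40 at 4°C and spun at 21,000xg for 90 min. TMTpro 16plex LC-MS/MS of the supernatant, with channel sums equalised, gave values recorded as log-two fold change in thermal stability against solvent controls, from duplicates.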

[2] = compound: CS(=O)(=O)N1CCN(Cc2cc3nc(-c4cccc5[nH]ncc45)nc(N4CCOCC4)c3s2)CC1 [pictilisib]
Outline: as §1

[3] = compound: C[C@@H](Oc1cc(-c2cnn(C3CCNCC3)c2)cnc1N)c1c(Cl)ccc(F)c1Cl [crizotinib]
Outline: as §1

[4] = compound: C[C@H](C1=CC=C(C=C1)C(=O)NC2=C3C=CNC3=NC=C2)N
Outline: as §1

[5] = compound: C[C@H](Nc1ncnc2nc[nH]c12)c1cc2cccc(Cl)c2c(=O)n1-c1ccccc1 [duvelisib]
Outline: as §1

[6] = compound: Cc1cc(Nc2cc(CN3CCOCC3)c3nc(C)c(Cc4ccc(Cl)cc4F)n3n2)n[nH]1 [gandotinib]
Outline: as §1

[7] = compound: Cc1ccc(-n2nc(C(C)(C)C)cc2NC(=O)Nc2ccc(OCCN3CCOCC3)c3ccccc23)cc1 [doramapimod]
Outline: as §1

[8] = compound: Cc1ccc(NC(=O)c2ccc(CN3CC[C@H](N(C)C)C3)c(C(F)(F)F)c2)cc1Nc1nccc(-c2cncnc2)n1 [bafetinib]
Outline: as §1

[9] = compound: Cc1cccc(CC(=O)N2CCc3c2ccc(-c2cn(C)c4ncnc(N)c24)c3F)n1
Outline: as §1

[10] = compound: Cc1nc(Nc2ncc(C(=O)Nc3c(C)cccc3Cl)s2)cc(N2CCN(CCO)CC2)n1 [dasatinib]
Outline: as §1

[11] = compound: Cn1cc(-c2ccc3c(c2)CCN3C(=O)Cc2cccc(C(F)(F)F)c2)c2c(N)ncnc21
Outline: as §1

[12] = compound: Cn1cc(CNCC2CCN(c3ncc(C(=O)NO)cn3)CC2)c2ccccc21 [quisinostat]
Outline: as §1

[13] = compound: NC(=O)Nc1cc(-c2cccc(F)c2)sc1C(=O)N[C@H]1CCCNC1
Outline: as §1

[14] = compound: NC(=O)c1cnc(N[C@@H]2CCCC[C@@H]2N)nc1Nc1cccc(-n2nccn2)c1
Outline: as §1

[15] = compound: NC1(c2ccc(-c3nc4ccn5c(=O)[nH]nc5c4cc3-c3ccccc3)cc2)CCC1
Outline: as §1

[16] = compound: Cc1cn(-c2cc(NC(=O)c3ccc(C)c(Nc4nccc(-c5cccnc5)n4)c3)cc(C(F)(F)F)c2)cn1 [nilotinib]
Outline: as §1

[17] = compound: Cc1nc(Nc2n[nH]c3c2CN(C(=O)N[C@H](CN(C)C)c2ccccc2)C3(C)C)c2sccc2n1
Outline: as §1

[18] = compound: Cc1ncc(-c2ccnc(Nc3ccc(S(C)(=O)=O)cc3)n2)n1C(C)C
Outline: as §1

[19] = compound: Cn1cncc1[C@@](N)(c1ccc(Cl)cc1)c1ccc2c(c1)c(-c1cccc(Cl)c1)cc(=O)n2C [tipifarnib]
Outline: as §1

[20] = compound: Cc1cc(Nc2cc(N3CCN(C)CC3)nc(Sc3ccc(NC(=O)C4CC4)cc3)n2)n[nH]1 [tozasertib]
Outline: as §1

Chain of UniProt P53396 (P53396 whole entry, looked up): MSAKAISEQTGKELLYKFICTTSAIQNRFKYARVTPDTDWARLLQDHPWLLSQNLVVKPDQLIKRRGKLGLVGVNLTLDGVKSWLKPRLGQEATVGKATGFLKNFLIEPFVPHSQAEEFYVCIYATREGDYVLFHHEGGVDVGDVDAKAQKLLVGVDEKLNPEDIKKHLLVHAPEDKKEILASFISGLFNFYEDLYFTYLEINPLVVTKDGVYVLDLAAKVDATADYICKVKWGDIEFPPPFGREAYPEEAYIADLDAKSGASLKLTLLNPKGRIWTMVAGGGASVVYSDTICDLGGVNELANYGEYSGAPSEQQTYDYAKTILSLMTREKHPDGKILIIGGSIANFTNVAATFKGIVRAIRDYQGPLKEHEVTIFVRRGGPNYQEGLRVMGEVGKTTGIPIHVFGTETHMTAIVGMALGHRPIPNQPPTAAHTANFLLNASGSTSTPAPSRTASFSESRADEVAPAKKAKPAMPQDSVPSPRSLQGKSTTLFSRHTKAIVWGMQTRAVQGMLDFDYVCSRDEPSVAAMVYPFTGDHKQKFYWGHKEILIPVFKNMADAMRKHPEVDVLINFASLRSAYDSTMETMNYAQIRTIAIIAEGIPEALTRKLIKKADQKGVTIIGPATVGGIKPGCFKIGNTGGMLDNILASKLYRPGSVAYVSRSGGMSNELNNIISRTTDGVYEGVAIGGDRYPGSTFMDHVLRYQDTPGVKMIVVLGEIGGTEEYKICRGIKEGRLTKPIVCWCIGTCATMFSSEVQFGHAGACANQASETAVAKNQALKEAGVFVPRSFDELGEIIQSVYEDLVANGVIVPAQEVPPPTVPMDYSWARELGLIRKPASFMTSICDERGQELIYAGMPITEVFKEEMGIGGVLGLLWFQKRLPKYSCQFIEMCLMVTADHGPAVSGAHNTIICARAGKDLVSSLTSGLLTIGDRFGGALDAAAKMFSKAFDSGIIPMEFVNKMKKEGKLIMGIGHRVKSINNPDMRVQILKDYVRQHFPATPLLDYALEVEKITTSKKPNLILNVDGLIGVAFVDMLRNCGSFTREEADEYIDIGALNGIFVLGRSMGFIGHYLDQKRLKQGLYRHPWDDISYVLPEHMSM
Chain of UniProt P14621 (P14621 whole entry, looked up): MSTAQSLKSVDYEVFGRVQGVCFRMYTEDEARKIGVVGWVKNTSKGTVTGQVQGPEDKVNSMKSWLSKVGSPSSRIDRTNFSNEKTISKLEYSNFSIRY
Chain of UniProt O14617 (O14617 whole entry, looked up): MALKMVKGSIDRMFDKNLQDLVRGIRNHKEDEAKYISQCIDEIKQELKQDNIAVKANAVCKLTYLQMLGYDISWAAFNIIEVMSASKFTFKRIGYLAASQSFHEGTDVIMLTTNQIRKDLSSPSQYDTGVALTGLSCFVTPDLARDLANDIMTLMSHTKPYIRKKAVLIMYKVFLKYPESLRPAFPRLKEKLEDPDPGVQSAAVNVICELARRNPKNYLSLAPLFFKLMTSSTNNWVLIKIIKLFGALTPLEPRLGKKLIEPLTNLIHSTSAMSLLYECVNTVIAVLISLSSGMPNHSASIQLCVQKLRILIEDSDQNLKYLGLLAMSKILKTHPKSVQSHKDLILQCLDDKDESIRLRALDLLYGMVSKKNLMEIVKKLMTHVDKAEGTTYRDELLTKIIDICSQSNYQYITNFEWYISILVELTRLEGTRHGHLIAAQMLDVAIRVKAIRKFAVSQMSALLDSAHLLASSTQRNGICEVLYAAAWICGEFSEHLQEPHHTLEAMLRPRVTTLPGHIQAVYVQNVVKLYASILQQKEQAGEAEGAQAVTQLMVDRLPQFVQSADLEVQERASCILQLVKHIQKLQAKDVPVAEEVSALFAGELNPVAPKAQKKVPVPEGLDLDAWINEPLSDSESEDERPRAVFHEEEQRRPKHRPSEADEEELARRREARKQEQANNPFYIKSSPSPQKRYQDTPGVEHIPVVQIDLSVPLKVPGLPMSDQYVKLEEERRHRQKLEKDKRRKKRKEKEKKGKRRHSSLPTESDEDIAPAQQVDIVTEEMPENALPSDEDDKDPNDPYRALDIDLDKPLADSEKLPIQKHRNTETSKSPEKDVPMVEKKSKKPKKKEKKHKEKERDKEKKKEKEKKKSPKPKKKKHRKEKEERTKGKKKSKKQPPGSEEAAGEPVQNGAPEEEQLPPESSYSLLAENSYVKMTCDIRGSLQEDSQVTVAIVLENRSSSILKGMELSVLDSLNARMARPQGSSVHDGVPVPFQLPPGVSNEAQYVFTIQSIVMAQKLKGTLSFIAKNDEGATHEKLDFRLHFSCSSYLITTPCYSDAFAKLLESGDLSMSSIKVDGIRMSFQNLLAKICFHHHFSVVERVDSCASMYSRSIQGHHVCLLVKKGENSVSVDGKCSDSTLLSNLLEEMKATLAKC
Chain of UniProt P00519 (P00519 whole entry, looked up): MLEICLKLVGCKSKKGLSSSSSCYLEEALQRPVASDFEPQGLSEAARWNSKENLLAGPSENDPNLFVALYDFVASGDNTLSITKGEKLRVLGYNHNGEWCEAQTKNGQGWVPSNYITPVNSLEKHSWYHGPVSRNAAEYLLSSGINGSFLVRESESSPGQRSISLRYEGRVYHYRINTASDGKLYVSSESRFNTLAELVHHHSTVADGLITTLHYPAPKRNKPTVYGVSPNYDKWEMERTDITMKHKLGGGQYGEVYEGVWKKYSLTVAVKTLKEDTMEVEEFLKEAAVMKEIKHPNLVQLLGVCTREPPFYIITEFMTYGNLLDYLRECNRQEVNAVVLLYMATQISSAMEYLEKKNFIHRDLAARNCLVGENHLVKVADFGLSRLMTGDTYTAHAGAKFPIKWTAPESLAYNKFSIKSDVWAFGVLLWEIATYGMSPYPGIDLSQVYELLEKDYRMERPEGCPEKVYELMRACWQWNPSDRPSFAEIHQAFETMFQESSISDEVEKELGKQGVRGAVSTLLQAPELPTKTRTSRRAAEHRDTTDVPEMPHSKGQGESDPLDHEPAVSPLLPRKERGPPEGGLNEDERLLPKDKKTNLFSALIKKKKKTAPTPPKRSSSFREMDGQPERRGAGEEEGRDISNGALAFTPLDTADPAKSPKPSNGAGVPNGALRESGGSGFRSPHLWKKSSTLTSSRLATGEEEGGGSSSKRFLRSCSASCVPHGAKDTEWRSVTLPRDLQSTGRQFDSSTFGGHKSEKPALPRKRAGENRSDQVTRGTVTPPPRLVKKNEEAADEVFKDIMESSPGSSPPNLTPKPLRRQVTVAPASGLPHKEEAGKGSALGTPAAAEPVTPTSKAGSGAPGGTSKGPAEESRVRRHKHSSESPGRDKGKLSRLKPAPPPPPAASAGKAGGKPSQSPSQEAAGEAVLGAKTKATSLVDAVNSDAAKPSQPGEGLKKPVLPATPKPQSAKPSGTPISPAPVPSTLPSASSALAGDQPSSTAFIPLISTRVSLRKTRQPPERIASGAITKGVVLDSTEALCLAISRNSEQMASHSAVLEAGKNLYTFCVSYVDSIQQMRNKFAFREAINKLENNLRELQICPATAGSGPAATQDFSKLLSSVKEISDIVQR
Chain of UniProt Q3SXY8 (Q3SXY8 whole entry, looked up): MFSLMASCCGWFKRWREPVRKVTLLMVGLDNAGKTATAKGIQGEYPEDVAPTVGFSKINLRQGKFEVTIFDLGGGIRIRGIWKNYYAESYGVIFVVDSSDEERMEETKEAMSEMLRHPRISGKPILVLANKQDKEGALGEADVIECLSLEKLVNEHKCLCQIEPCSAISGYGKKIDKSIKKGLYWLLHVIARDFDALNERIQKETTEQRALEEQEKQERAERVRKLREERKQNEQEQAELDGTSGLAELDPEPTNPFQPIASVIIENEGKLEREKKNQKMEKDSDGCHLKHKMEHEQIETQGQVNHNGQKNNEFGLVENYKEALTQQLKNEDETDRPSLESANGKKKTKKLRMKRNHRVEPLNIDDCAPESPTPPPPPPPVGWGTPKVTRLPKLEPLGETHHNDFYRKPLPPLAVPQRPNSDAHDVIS

Target | log2 fold change [1] | log2 fold change [2] | log2 fold change [3] | log2 fold change [4] | log2 fold change [5] | log2 fold change [6] | log2 fold change [7] | log2 fold change [8] | log2 fold change [9] | log2 fold change [10] | log2 fold change [11] | log2 fold change [12] | log2 fold change [13] | log2 fold change [14] | log2 fold change [15] | log2 fold change [16] | log2 fold change [17] | log2 fold change [18] | log2 fold change [19] | log2 fold change [20]
ARL13B (UniProt Q3SXY8) | 0.016 | -0.074 | -0.075 | 0.4 (active) | 0.014 | -0.23 | -0.068 | 0.025 | -0.217 | 0 | -0.012 | -0.313 | 0.095 | 0.131 | 0.013 | – | – | – | – | –
ACYP2 (UniProt P14621) | -0.049 | -0.065 | 0.082 | 0.217 | – | -0.076 | -0.024 | -0.002 | -0.105 | – | – | -0.047 | -0.009 | -0.026 | 0.019 | -0.008 | -0.079 | 0.097 | 0.009 | –
AP3D1 isoform 2 (UniProt O14617) | 0.084 | – | – | 0.19 | – | -0.429 | – | – | -0.084 | – | – | – | – | 0.034 | -0.121 | -0.287 | 0.035 | 0.376 | -0.132 | –
ABL1 isoform 2 (UniProt P00519) | -0.01 | -0.094 | – | 0.135 | 0.004 | -0.04 | – | – | -0.048 | – | -0.002 | -0.074 | 0.08 | 0.022 | -0.009 | – | 0.006 | 0.019 | -0.074 | –
ACLY isoform 2 (UniProt P53396) | 0.012 | -0.03 | 0.078 | -0.423 (active) | – | 0.323 | -0.119 | 0.004 | 0.277 | – | – | 0.162 | -0.027 | -0.062 | – | 0.08 | 0.038 | 0.191 | 0.02 | 0.055
